Y pestis TopoI: blocks Yersinia pestis topoisomerase I activity | Y. pestis Topo-I cleavage product accumulation, plate reader | activity, % at 10 µM | hit rate 0.064% among 360,000 | AID 504884; in the data active = activity above about 50%, passing the limit was not always enough
PfHsp40 rescue: compounds rescuing yeast from Plasmodium falciparum HSP40 toxicity. growth rescue, % at 12.5 µM. S. cerevisiae expressing PfHsp40, growth rescue, ATP luminescence. hit rate 0.68% among 340,000. AID 504582; in the data active = growth rescue above about 28%, passing the limit was not always enough;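 note: yeast W303a lacking pdr1 and pdr3 grown in galactose medium; growth measured after three days at 30 °C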
BJeLR viability: BJeLR cell viability loss; BJeLR (HRASV12) viability, CellTiter-Glo ATP luminescence, 48 h; inhibition, % (test concentration not listed); hit rate 0.17% among 300,000; AID 1554; in the data active = inhibition above about 50%
MazF activator: increases E. coli MazEF RNase cleavage of RNA; FAM/BHQ RNA-DNA oligo cleavage fluorescence, 5 h; activation, % at 20 µM; hit rate 0.32% among 350,000; in the data active = activation above about 50%
Target sequence (P0AE70 whole entry, looked up): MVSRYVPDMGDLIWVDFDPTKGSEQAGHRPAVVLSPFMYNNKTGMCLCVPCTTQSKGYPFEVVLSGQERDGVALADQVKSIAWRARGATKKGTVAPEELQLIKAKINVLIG
BioA inh: blocks M. tuberculosis BioA enzyme activity; AID 602481; purified M. tuberculosis BioA enzyme, plate reader; inhibition, % at 9.99 µM; hit rate 0.096% among 360,000; in the data active = inhibition above about 40%
SARS 3CLpro inh: SARS-CoV 3CLpro protease inhibition. P0C6X7. recombinant SARS-CoV 3CLpro, quenched FRET peptide cleavage. inhibition, % at 6 µM. hit rate 0.14% among 290,000. AID 1706; in the data active = inhibition above about 12%
The depositor's hits bear a star; . = no result given. Shown are actives, neighbours in structure and some others; about 1.1% of the full set was active somewhere.

SMILES | Y pestis TopoI | PfHsp40 rescue | BJeLR viability | MazF activator | BioA inh | SARS 3CLpro inh
c1cc(Nc2cccc3nccnc23)c2nccnc2c1 | 2 | 5 | -1 | 51* | -4 | 2
ON=C1c2ccccc2-c2ccc(Br)cc21 | 5 | 5 | . | -2 | -1 | .
N#Cc1c(Cl)nsc1NC(=O)c1ccccc1 | 11 | 217* | 16 | -5 | . | -2
C[C@H]1CN([C@@H](C)CO)C(=O)c2cc(NC(=O)c3ccncc3)ccc2O[C@H]1CN(C)S(=O)(=O)c1ccccc1 | . | . | . | . | 2 | .
Cc1cccc(NC(=S)NC(C)CCc2ccccc2)c1 (stereo not drawn) | 2 | 96* | -6 | -4 | 2 | -1
CCCn1c2ccccc2c2cc(C(=O)O)ccc21 | -1 | 325* | -5 | -5 | -1 | 0
O=C1c2ccccc2N(Cc2ccc(Cl)cc2)C2=NCCN12 | 1 | 0 | -12 | 146* | 0 | 0
Cc1oc2c(c1C(=O)NCc1cccnc1)C(=O)c1ccccc1C2=O | . | . | 76* | 7 | . | 4
C/C(=N\N=C(/N)SC1CC(=O)N(c2ccc(Cl)c(Cl)c2)C1=O)c1cccs1 (stereo not drawn) | 6 | 37* | -7 | -9 | -1 | 1
CCCNC(=O)N1C[C@H](O)COC[C@@H]2O[C@H](CC(=O)NCc3ccncn3)CC[C@H]21 | . | . | . | . | -2 | .
C[C@@H]1CN([C@@H](C)CO)C(=O)Cc2cc(NC(=O)Cc3ccccc3)ccc2O[C@@H]1CN(C)C(=O)Nc1cccc2ccccc12 | . | . | . | . | 4 | .
O=C(c1ccccc1)c1nn(-c2ccccc2)c(=O)cc1C(F)(F)F | -4 | 0 | 4 | 7 | -1 | 2
CCCOc1ccc(C(=O)Nc2ccc(S(=O)(=O)N3C[C@@H]4C[C@@H](C3)c3cccc(=O)n3C4)cc2)cc1 | 67* | 0 | . | 7 | -1 | .
CC(C)=NNC(=O)c1c(O)c2ccccc2[nH]c1=O | 1 | 100* | 7 | 4 | . | -2
CO[C@@H]1CN(C)C(=O)c2cc(NS(C)(=O)=O)ccc2OC[C@@H](C)N(C)C[C@@H]1C | . | . | . | . | -1 | .
CCCCn1c(NC(=O)c2ccc(Br)o2)c(C(=O)OCC)c2nc3ccccc3nc21 | 9 | -1 | . | 80* | . | 3
C=CCOc1ccc(/C=C/C(=O)OCC(=O)NCCCc2ccccc2)cc1 | 53* | 1 | -1 | 2 | -1 | .
N#CC1CC(c2ccc([N+](=O)[O-])cc2)=NN1c1ccc([N+](=O)[O-])cc1 (stereo not drawn) | -7 | 0 | -11 | 563* | 14 | -3
COc1cc(/C=C/C(=O)OCC(=O)NC(=O)NC(C)(C)C)ccc1OCC#N | 0 | 83* | 6 | 7 | . | -7
COc1ccc(-c2cc3c(=O)n(CC(=O)NC4CCN(Cc5ccccc5)CC4)ncn3n2)cc1 | 5 | 83* | 0 | -18 | -1 | -10
c1coc(Cn2nnnc2CN2CCN(C3CCCC3)CC2)c1 | 1 | 1 | 2 | 102* | 0 | -3
C[C@@H]1CN([C@H](C)CO)C(=O)c2cc(NC(=O)CCC(F)(F)F)ccc2O[C@@H](C)CCCCO[C@@H]1CN(C)C(=O)Cc1ccccc1 | . | . | . | . | 0 | .
CCC(=O)N1[C@H](CN(C)C(C)=O)[C@@H](c2ccc(-c3cccnc3)cc2)[C@@H]1CO | . | . | . | . | 7 | .
C[C@H](CO)N1C[C@H](C)[C@H](CN(C)S(=O)(=O)c2ccccc2)Oc2ccc(NS(C)(=O)=O)cc2CC1=O | . | . | . | . | -2 | .
C[C@@H]1CN([C@@H](C)CO)C(=O)c2cc(NS(=O)(=O)c3cccs3)ccc2O[C@@H](C)CCCCO[C@@H]1CN(C)Cc1ccc(C(F)(F)F)cc1 | . | . | . | . | -1 | .
SMILES | Y pestis TopoI | PfHsp40 rescue | BJeLR viability | MazF activator | BioA inh | SARS 3CLpro inh
CNC(=O)C[C@@H]1CC[C@@H]2[C@H](COc3ccc(NC(=O)NCc4ccccc4)cc3C(=O)N2C)O1 | . | . | . | . | 0 | .
Cc1[nH]n(-c2ccccc2)c(=O)c1C(=O)c1ccccc1 | 0 | 1 | 7 | -1 | -1 | 2
Cc1cccc(N2CCN(C(=O)C3COc4ccccc4O3)CC2)c1C (stereo not drawn) | 27 | 206* | 3 | -3 | . | 0
CCCc1cc(-c2n[nH]c(=S)n2-c2cccc(C)c2)cs1 | 7 | 68* | 2 | 11 | 5 | 2
COC(=O)c1c(NC(=O)C(C)(C)C)csc1C | 2 | 38* | 3 | 6 | . | -3
O=c1cc(-c2ccc(O)cc2)oc2c(-c3c(O)cc(O)c4c(=O)cc(-c5ccc(O)cc5)oc34)c(O)cc(O)c12 | -26 | 1 | . | 4 | -3 | .
Cc1ccc(S(=O)(=O)N(C)C[C@H]2Oc3c(NC(=O)c4ccncc4)cccc3C(=O)N([C@@H](C)CO)C[C@H]2C)cc1 | . | . | . | . | -1 | .
COc1ccccc1NC1=C(NC(C)=O)C(=O)c2ccccc2C1=O | -9 | 1 | -3 | 218* | . | 4
Cc1cc(C)n2c(=O)c3ccc(Cl)cc3nc2c1C#N | 2 | 1 | 2 | 36 | . | 1
CCN(CC)c1ccc(N)cc1 | -19 | -1 | . | 99* | 0 | .
O=C(N[C@@H]1CC[C@@H](CCNS(=O)(=O)c2ccc(Cl)cc2)O[C@H]1CO)c1cnccn1 | . | . | . | . | 8 | .
COc1ccc(/C(O)=C2/C(=O)C(=O)N(c3ccccn3)C2c2ccc(OC)cc2)cc1 (stereo not drawn) | 3 | 0 | 19 | 2 | 1 | 4
Cc1noc(C)c1S(=O)(=O)Nc1cccc2c1O[C@@H](CN(C)Cc1ccc(-c3ccccc3)cc1)[C@@H](C)CN([C@H](C)CO)C2=O | . | . | . | . | -2 | .
CO[C@@H]1CN(C)C(=O)c2cc(NC(=O)Nc3ccccc3)ccc2OC[C@H](C)N(C(=O)Nc2c(C)noc2C)C[C@@H]1C | . | . | . | . | -2 | .
O=C(O)CN1C(=O)/C(=C\c2cn(CC(=O)N3CCOCC3)c3ccccc23)SC1=S | -8 | 0 | -4 | 191* | . | 1
CC(C)N(Cc1ccccc1)C(=S)NCc1ccccc1 | 4 | 2 | 1 | 5 | . | -1
CN1C(=O)c2cc(NC(=O)c3ccccc3)ccc2OC[C@@H]2O[C@@H](CC(=O)O)CC[C@H]21 | . | . | . | . | 1 | .
C[C@H](CO)N1C[C@H](C)[C@H](CN(C)C(=O)Nc2ccccc2)Oc2c(NS(=O)(=O)c3cccs3)cccc2C1=O | . | . | . | . | -1 | .
COc1ccc2c(c1)C1C=CCC1C(c1cc3c(cc1Br)OCO3)N2 (stereo not drawn) | 2 | 68* | 5 | 7 | -2 | 3
CCNC(=S)N/N=C(\C)c1ccc2ccccc2c1OC(F)F | 20 | 62* | 0 | 3 | . | 1
Cc1[nH]n(-c2ccccc2)c(=O)c1C(=O)c1ccc(Cl)cc1 | -3 | 96* | 7 | 2 | 1 | 6
O=C1SC(Cc2ccccc2)C(=O)N1c1ccccc1 (stereo not drawn) | 8 | . | 89* | 14 | 0 | 3
O=C1CC[C@@H]2c3[nH]c4ccc(F)cc4c3CCN12 | . | . | . | . | 1 | .

Bioassay records as filed in PubChem BioAssay.
